Data published in PubChem BioAssay.
This is one part of the list. Activity calls are given as the source filed them.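 Rule for the calls, unless noted: active = GFP response above 150% of the DMSO level; inconclusive = fewer than 70 events counted for a yeast strain; inactive = the rest.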

Tests used:
[1] = RPL19A-GFP modulators, yeast TOR pathway, confirmation, cell-based, S. cerevisiae, flow cytometry, cherry picks, mother/daughter gates (AID 2270;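 active = GFP response below 50% of the DMSO control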); details: S. cerevisiae RPL19A-GFP strain, 3 h, at 10 µM, stronger effect = lower value, 100 = same GFP as DMSO wells
[2] = LAP4-GFP expression modulators in yeast, confirmation, cell-based, cherry picks, flow cytometry, mother/daughter gates (AID 2271;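 active = GFP response above 150% of the DMSO control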;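 note: ratio of sample to DMSO plate mean so 100% equals DMSO level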); details: S. cerevisiae LAP4-GFP strain, 3 h, at 10 µM, stronger effect = higher value, 100 means same as DMSO control
[3] = modulators of MEP2-GFP levels in yeast, confirmation, S. cerevisiae, flow cytometry GFP, cherry picks (AID 2272;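 active = GFP response above 150% of the DMSO control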;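 note: ratio of well signal to plate DMSO mean so 100% equals DMSO level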); details: S. cerevisiae MEP2-GFP strain, 3 h, at 10 µM, stronger effect = higher value
[4] = AGP1-GFP expression modulators, hit retest, confirmation, cell-based, flow cytometry, S. cerevisiae, cherry picks (AID 2273);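 note: median GFP channel fluorescence over the whole cell population gate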; details: S. cerevisiae AGP1-GFP strain, 3 h, at 10 µM
[5] = modulators of CIT2-GFP expression in yeast, confirmation, S. cerevisiae, GFP fusion, cherry picks, mother/daughter gates (AID 2274); details: S. cerevisiae CIT2-GFP strain, flow cytometry, 3 h, at 10 µM, stronger effect = higher value
[6] = compound autofluorescence in yeast s288c, dose response, artefact control for yeast TOR pathway GFP screen, s288c strain (AID 2757;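 active = fluorescence span over the dose series, or activity score, above about 33, limit read from the data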;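 note: thousands of bead-calibrated equivalent soluble fluorophore molecules from median cell fluorescence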); details: S. cerevisiae s288c, 520 nm autofluorescence, flow cytometry, 3 h; at 33 µM; stronger effect = higher value; zero means same as solvent-only cells
[7] = measured here: mother cell gate response
[8] = measured here: daughter cell gate
[9] = measured here: mother cell gate

Compound | GFP response vs DMSO [1] | GFP response relative to DMSO [2] | GFP response relative to DMSO ([2]; measured here: daughter cell gate response) | GFP response relative to DMSO [2, 7] | GFP response vs DMSO [3] | GFP response, % of DMSO [4] | GFP response, % of DMSO [5] | GFP response, % of DMSO [5, 8] | GFP response, % of DMSO [5, 9] | GFP response vs DMSO [1, 8] | GFP response vs DMSO [1, 9] | fluorescence change (kMESF span) [6]
Cc1ccc(N2C(=O)C3C4C=CC(CNC(=S)Nc5cccc(Cl)c5)(O4)C3C2=O)cc1 (stereo not given) | 101% (inactive) | 97% (inactive) | 99.1% | 97.3% | 101% (inactive) | 98.4% (inactive) | 97.3% (inactive) | 99.2% | 89.5% |  |  | 
O=c1[nH]c(-c2ccccn2)nc(C(F)(F)F)c1Br | 110% (inactive) | 247% (active) |  | 219% | 118% (inactive) | 91.2% (inactive) | 112% (inactive) | 106% | 103% | 102% | 101% | 
CCc1ccc(C2CC(c3ccco3)=NN2S(C)(=O)=O)cc1 (stereo not given) | 108% (inactive) | 131% (inactive) |  |  | 180% (active) | 108% (inactive) | 188% (active) |  |  | 108% | 101% | 
Cc1ccc(NC(=O)c2ccc(Cl)c(N3C(=O)C=CC3=O)c2)cc1 | 86.1% (inactive) | 217% (active) |  | 186% | 129% (inactive) | 97.1% (inactive) | 84.9% (inactive) |  |  |  | 69.8% | 
O=C(Nc1c(-c2ccccc2)nc2c(Br)cc(Br)cn12)c1ccco1 | 94.5% (inactive) | 92.9% (inactive) |  |  | 103% (inactive) | 98.8% (inactive) | 100% (inactive) | 85.2% | 90.4% | 94.7% | 92.1% | 
CCCc1ccc(OCC(=O)NNC(=S)NC(=O)c2ccco2)cc1 | 111% (inactive) | 259% (active) |  | 226% | 139% (inactive) | 123% (inactive) | 112% (inactive) | 85.2% | 99.3% |  | 97.1% | 9.67 (inactive)
Cc1ccc(/C=C/c2ccc(N(C)C)cc2)[n+](C)c1 | 101% (inactive) | 119% (inactive) |  |  | 133% (inactive) | 103% (inactive) | 121% (inactive) | 121% | 110% | 94.2% | 93.8% | 
Cn1c(C(=O)O)cc2c(=O)n3ccccc3nc21 | 101% (inactive) | 97.7% (inactive) |  |  | 104% (inactive) | 102% (inactive) | 104% (inactive) | 104% | 95.6% | 99.3% | 99% | 
